Screens as filed in PubChem BioAssay.
AHR activator: activates the human aryl hydrocarbon receptor; activation, % at 5 µM; 320,000 compounds, 2.5% hits; AHR-responsive luciferase reporter cells, luminescence; AID 2796; P35869; in the data active means activation above about 47%
DAX1 inh-1: DAX1 (NR0B1) inhibition, primary screen; HEK293T StAR-luciferase reporter, SF-1/DAX-1 repression relief; inhibition, % at 6.8 µM; 370,000 compounds, 1.1% hits; AID 652010;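 active means inhibition above the mean over all tested compounds plus 3 SD, cut at about 3.6% in these data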;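 further: higher inhibition means more luminescence from relief of DAX-1 repression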
ssDAF12 agonist: activates DAF-12 receptor from parasite S. stercoralis; HEK293 ssDAF-12/GRIP1 lit1-tk-luc reporter, luminescence; % of 3 µM dafachronic acid response; activation, % at 6.8 µM; 370,000 compounds, 1% hits;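 active means activation above the mean over all tested compounds plus 3 SD, cut at about 0.9% in these data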
hgDAF-12 ag: hgDAF-12 agonism, primary luciferase screen | HEK293 GAL4-hgDAF12 UAS-luciferase reporter, agonist luminescence; normalized to butyrate control | activation, % at 6.8 µM | 370,000 compounds, 1.8% hits | AID 687014;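 active means activation above a cutoff set at the mean of all screened compounds plus 3 SD, cut at about 10% in these data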
hcDAF-12 act: H. contortus DAF-12 activation, primary screen; HEK293 hcDAF-12 lit1-tk-luc reporter, luminescence; 0% DMSO, 100% Δ7-dafachronic acid; activation, % at 6.8 µM; 370,000 compounds, 1.4% hits; AID 652067;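 active means activation above the mean of all tested compounds plus 3 SD, cut at about 5.5% in these data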
DAX1 inh-2: inhibits human nuclear receptor DAX1; HEK293 Gal4-DAX1 luciferase reporter, luminescence; inhibition, % at 6.75 µM; 340,000 compounds, 0.99% hits; P51843;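 active means inhibition above the mean over all tested compounds plus 3 SD, cut at about 4.2% in these data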;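 further: inhibition shows as a rise in luminescence from relieved DAX1 repression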
Target sequence (P51843 207-470 limits assumed): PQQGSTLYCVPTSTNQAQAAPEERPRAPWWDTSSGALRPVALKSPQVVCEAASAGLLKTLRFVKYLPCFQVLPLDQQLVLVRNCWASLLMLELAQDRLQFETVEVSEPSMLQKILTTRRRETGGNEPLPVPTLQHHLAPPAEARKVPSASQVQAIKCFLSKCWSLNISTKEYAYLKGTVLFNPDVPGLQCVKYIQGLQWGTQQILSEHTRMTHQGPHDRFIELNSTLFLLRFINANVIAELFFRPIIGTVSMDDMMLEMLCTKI
Each line names hits and unclear results; the compound was inactive in the other large screens. A selection: hits, their analogues and other compounds. The true share with any hit is near 5.7%.

Nc1cccnc1Sc1ccc([N+](=O)[O-])cn1	none (no result: AHR activator)
O=C(Nc1ccc(-c2cnco2)cc1)c1ccc(Cl)cc1	none (no result: DAX1 inh-2)
O=C(NCCc1ccccc1)c1ccccc1Cl	none
CCc1ccc(NC(=O)Cc2cn(C)c3ccccc23)cc1	none
CCCCNC(=O)C(NC(=O)Cc1cc(C(F)(F)F)cc(C(F)(F)F)c1)C(=O)c1ccccc1 (stereo not drawn)	none (no result: AHR activator, DAX1 inh-2)
Cc1ccc(Cl)cc1Nc1nc(-c2sc(NC(=O)c3cccc(Cl)c3)nc2C)cs1	none (no result: DAX1 inh-1, ssDAF12 agonist, hgDAF-12 ag, hcDAF-12 act, DAX1 inh-2)
CCOC(=O)c1nnn(CC(=O)N2N=C(c3ccccc3)CC2c2ccccc2)c1C(=O)OCC (stereo not drawn)	DAX1 inh-2 5.1
Cc1ccc(CN2CCN(Cc3ccco3)CC2)cc1	none
C[C@@H]1CCC(=O)N(C[C@@H](C)CSc2ccccc2)CC1	none
Cc1ccc2oc(-c3cccc(NC(=O)C4CCCO4)c3)nc2c1 (stereo not drawn)	AHR activator 71.9
CC1=CCC(COC(=O)Nc2ccccc2)CC1 (stereo not drawn)	hgDAF-12 ag 11
O=C1CC(=O)C(n2cncn2)C(c2ccc(Cl)cc2)C1 (stereo not drawn)	DAX1 inh-2 5.8
COc1ccccc1NC(=O)c1sc2ncn(CC(=O)N3CCC(C)CC3)c(=O)c2c1C	none
CS(=O)(=O)Nc1ccc(C(=O)NCCc2ccccc2)cc1	hgDAF-12 ag 11
COc1cc2c(cc1NC(=O)C(C)OC(=O)c1ccc(S(=O)(=O)Nc3ccccc3Cl)cc1)oc1ccccc12 (stereo not drawn)	AHR activator 78, hcDAF-12 act 5.8
Cc1oc2ccc(OC(=O)N3CCOCC3)cc2c1C(=O)OC(C)C	AHR activator 47
O=S(=O)(c1ccccc1)c1cnc(-c2cccnc2)nc1-c1ccc(Cl)c(Cl)c1	ssDAF12 agonist 1.6
C=CCN(c1ccccc1)S(=O)(=O)c1cccc2cccnc12	none
CCCCN1CC(=O)N2[C@H]3c4cc(Br)ccc4OC[C@@H]3[C@H](C(=O)OCC)[C@]2(C)C1=O	none
CCc1ccc(OCC(=O)Nc2nnc(-c3ccco3)s2)cc1	DAX1 inh-1 4.4
CCC(=O)c1ccc(Oc2nc3c(c(=O)n(C)c(=O)n3C)n2CC)cc1	AHR activator 61
CC1=C(C(N)=O)C(c2ccccc2F)n2nc(CCCO)nc2N1 (stereo not drawn)	none (no result: DAX1 inh-1, ssDAF12 agonist, hgDAF-12 ag, hcDAF-12 act)
COc1ccc(/C=N/NC(=O)c2c(C)nnn2-c2nonc2N)cc1OC	DAX1 inh-2 5.8
Cc1ccc2nsnc2c1S(=O)(=O)Nc1ccccc1C(=O)O	none
N/C(=N\OC(=O)c1ccc(Cl)cc1)c1ccccn1	DAX1 inh-1 4.2
COc1ccc(NC(=O)c2cc(C(C)C)on2)c(OC)c1	hcDAF-12 act 6.4
Cc1noc(/C=C/Nc2ccc(F)cc2F)c1[N+](=O)[O-]	AHR activator 64, hgDAF-12 ag 12
CCOC(=O)c1sc(Nc2nc(OC)cc(OC)n2)nc1C	none (no result: DAX1 inh-2)
COC(=O)[C@]12CCCCC=C1N(Cc1ccccc1)C(=O)[C@H](CC(=O)N1CCCC1)C2	none (no result: AHR activator, DAX1 inh-2)
CC(=O)N(C)c1ccc(N=NC2C(=O)N(C(N)=S)N=C2C)cc1 (stereo not drawn)	hgDAF-12 ag 12, DAX1 inh-2 5.3
Cc1ccc2nc(SC(C)C(=O)N3CCCCC3)[nH]c2c1 (stereo not drawn)	ssDAF12 agonist 1.8
C=CCn1cc(/C=C2\SC(N3CCOCC3)=NC2=O)c2ccccc21	AHR activator 71 (no result: DAX1 inh-2)
Cc1cc(/C=C(\C#N)C(=O)NCCc2c[nH]c3ccccc23)c(C)n1C	none
CC1(C)Cc2c(sc(NC(=O)Nc3ccccc3)c2C(N)=O)CO1	hgDAF-12 ag 11, DAX1 inh-2 5.1
CCCCNC(=O)Nc1ccc(Br)cn1	AHR activator 52
O=C(NNC1=Nc2ccccc2SC1)c1ccccc1F	AHR activator 56
Cn1cccc1-c1nc2ccc([N+](=O)[O-])cc2[nH]1	hgDAF-12 ag 11
CSc1ccc(NC(=O)c2cccnc2)cc1C#N	none
CCOC(=O)Cc1nnc(Nc2cccc(C)c2)c2ccccc12	none
COc1ccccc1N/C=C/c1onc(C)c1[N+](=O)[O-]	AHR activator 54
CS(=O)(=O)Nc1ccc2c(c1)ncn2CCc1ccccc1	none
O=C(Nc1cc(C(F)(F)F)ccc1N1CCOCC1)c1cn2ccccc2n1	DAX1 inh-2 6.6
Cn1c2ccccc2c2nnc(SCC(=O)Nc3cccc(O)c3)nc21	AHR activator 66
COc1cccc(NC(=O)C2=COCCO2)c1	DAX1 inh-1 3.7
O=C1NC2=C(C(=O)CCC2)C(c2cccc([N+](=O)[O-])c2)N1 (stereo not drawn)	none (no result: AHR activator)
c1cncc(C2Nc3ccccc3-c3nc4ccccc4n32)c1 (stereo not drawn)	none
O=C(COC(=O)CSc1ccc(F)cc1)NCCCc1ccccc1	ssDAF12 agonist 1.1
COC(=O)c1ccccc1NC(=O)COC(=O)C1CCCCC1	DAX1 inh-2 4.4
Cc1ccc(-n2ncc3c2CCCC3NC(=O)CSc2ccccn2)cc1C (stereo not drawn)	none
COc1cc(OC)cc(C(=O)NNc2nc3cc4c(cc3s2)OCO4)c1	none
COC(=O)N/N=C/c1cn(CCCOc2ccccc2)c2ccccc12	none
CC(=O)c1cccc(Nc2ccc(-c3ccccc3F)nn2)c1	DAX1 inh-1 3.8
CCCc1c(C(=O)Nc2ccc(C(F)(F)F)cc2)cnn1-c1ccccc1	AHR activator 110
CCc1ccc(S(=O)(=O)Nc2ccc(-c3ccc4nncn4n3)cc2)s1	none
COc1cccc(C(=O)Nc2nc(-c3ccc4c(c3)OCO4)cs2)c1	AHR activator 68
COc1ccc([C@H]2CC(=O)C[C@@H](CCn3cc(-c4nccn4C)nn3)O2)cc1	none (no result: AHR activator, DAX1 inh-2)
COc1c2ccoc2c(OC)c2oc(=O)ccc12	none
O=C(NCC(=O)N1CCCC(C(F)(F)F)C1)c1ccccc1Br (stereo not drawn)	ssDAF12 agonist 1.3
O=c1c2ccccc2[nH]c(=S)n1CCN1CCc2ccccc2C1	DAX1 inh-2 4.3
CC(C)CC(C)NC(=O)c1ccc(C(F)(F)F)cc1 (stereo not drawn)	DAX1 inh-2 4.7
c1ccc(OCc2nn3c(-c4n[nH]c5c4CCC5)nnc3s2)cc1	AHR activator 68
COc1ccc(CC(=O)N2N=C(C)CC2(O)C(F)(F)F)cc1OC (stereo not drawn)	none
CC(=O)/C(=N/Nc1ccccc1[N+](=O)[O-])N1CCCc2ccccc21	none (no result: DAX1 inh-2)
Cn1c(=O)n(/N=C/c2ccccc2)c2ccccc21	AHR activator 62.0
Cc1cc(NS(=O)(=O)c2ccc(NC(=O)c3cnc4sccn4c3=O)cc2)nc(C)n1	none
CN(CCc1ccccn1)c1ccccc1	hgDAF-12 ag 12, hcDAF-12 act 6.2 (no result: AHR activator)
